This note sets out measurements from PubChem BioAssay.

In assay [1] the target is Cell division control protein 42 homolog (Homo sapiens) (UniProt P60953). The assay is described as follows: activated mutant Cdc42 GTP-binding inhibitors, dose response, biochemical, multiplex bead flow cytometry, Bodipy-FL-GTP (AID 1333;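 active means fitted half-maximal concentration within the tested dose range, moderate curve steepness, a statistically real signal drop, and little compound fluorescence or tag-binding interference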). (In general: A flow cytometer gives signals particle by particle.)
Sequence of Cell division control protein 42 homolog (Homo sapiens) (P60953 whole entry, looked up): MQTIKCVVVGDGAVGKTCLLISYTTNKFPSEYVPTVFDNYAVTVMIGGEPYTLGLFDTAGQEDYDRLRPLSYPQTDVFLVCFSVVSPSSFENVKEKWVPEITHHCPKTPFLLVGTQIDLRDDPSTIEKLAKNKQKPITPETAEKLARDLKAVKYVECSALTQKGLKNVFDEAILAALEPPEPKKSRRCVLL
The target is the same in assay [2]. Put plainly: wildtype Cdc42 GTP-binding inhibitors, dose response, biochemical, multiplex bead flow cytometry, Bodipy-FL-GTP (AID 1334;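 active means fitted half-maximal concentration within the tested range, moderate curve steepness, significant signal drop, and little compound fluorescence or bead-linkage interference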). Particulars: bead-based flow cytometry, Bodipy-FL-GTP binding to GST-Cdc42; at 100 µM (top of the series) unless noted.
Assay [3] addresses GTPase HRas (Homo sapiens) (UniProt P01112). The assay is described as follows: inhibitors of GTP binding to wildtype Ras, dose response, biochemical, multiplex bead flow cytometry (AID 1335). As to conditions: bead-based flow cytometry, Bodipy-GTP binding to GST-Ras; at 100 µM (top of the series) unless noted.
The test system of assay [4] is Ras-related protein Rab-7a (dog), GTP binding. The assay is described as follows: Rab7 GTP binding inhibitors, potency, dose response, biochemical, wildtype, multiplex bead flow cytometry (AID 1336; call rule not given here).
Assay [5] deals with Ras-related C3 botulinum toxin substrate 1 (Homo sapiens) (UniProt P63000). Put plainly: wildtype Rac1 GTP binding inhibitors, dose response, biochemical, multiplex bead flow cytometry (AID 1340;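 active means dose curve with midpoint inside tested range, moderate steepness, plateau gap beyond fit error, low compound glow and bead-link interference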). Particulars: GST-Rac1 beads, Bodipy-FL-GTP binding; at 100 µM (top of the series) unless noted.
In assay [6] the target is GTPase HRas (Homo sapiens) (UniProt P01112). Put plainly: activated Ras mutant GTP binding inhibitors, dose response, biochemical, multiplex bead flow cytometry (AID 1341;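 active means dose-response curve with midpoint inside the tested range, moderate steepness, significant amplitude and little compound fluorescence or bead-attachment interference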;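 further: GST-tagged constitutively activated Ras mutant immobilized on beads and multiplexed with other GTPases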).
Sequence of GTPase HRas (Homo sapiens) (P01112 whole entry, looked up): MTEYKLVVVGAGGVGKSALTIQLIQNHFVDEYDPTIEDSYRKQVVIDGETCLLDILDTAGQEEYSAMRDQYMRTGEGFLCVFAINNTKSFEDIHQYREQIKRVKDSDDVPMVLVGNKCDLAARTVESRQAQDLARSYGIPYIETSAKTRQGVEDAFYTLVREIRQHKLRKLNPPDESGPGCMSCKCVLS

For part of these data: Potency and affinity values are given separately. Activity calls are given as the source filed them.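 How the source made its calls, unless noted: active means fitted half-maximal concentration within 10 nM to 100 µM, steepness 0.5 to 2, significant signal drop, low assay interference; inactive means the rest.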

In the case of `Cn1nnnc1Sc1ncnc2scc(-c3ccc(F)cc3)c12`, the call in assay [1], in assay [4] and in assay [6] was inactive. Also, the fluorescence, percent of control (lower = inhibition) in assay [2] was determined as 52.2%. In assay [3], this compound showed a GTP binding, percent of control of 64.5%. Further, the GTP binding signal, raw median fluorescence (lower = inhibition) (MCF (arbitrary fluorescence units)) in assay [5] came out at 210.
With `CCCCOC(=O)c1cccnc1SCCc1ccccc1`, the result in assay [1], in assay [4] and in assay [6] was inactive. The fluorescence, percent of control (lower = inhibition) in assay [2] was 48.2%. This compound came in with a GTP binding, percent of control in assay [3] of 125%. The compound also had a GTP binding signal, raw median fluorescence (lower = inhibition) (MCF (arbitrary fluorescence units)) in assay [5] of 69.8.
Take `Cc1nc2nc(SCC(=O)O)nn2c(C)c1Cc1ccccc1Cl`: the compound was called inactive in assay [1], in assay [4] and in assay [6]. The fluorescence, percent of control (lower = inhibition) in assay [2] amounted to 29.1%. In assay [3], this compound yielded a GTP binding, percent of control of 84%. Also, the GTP binding signal, raw median fluorescence (lower = inhibition) (MCF (arbitrary fluorescence units)) in assay [5] stood at 228.
For the compound `CCN1/C(=C/c2ccc3cc(C)ccc3[n+]2C)Sc2ccc3sccc3c21`, the result in assay [1], in assay [4] and in assay [6] was inactive. Besides, the fluorescence, percent of control (lower = inhibition) in assay [2] stood at 41.6%. The GTP binding, percent of control in assay [3] was 74.4%. In assay [5], this compound had a GTP binding signal, raw median fluorescence (lower = inhibition) (MCF (arbitrary fluorescence units)) of 263.
Consider `COc1ccc(NC(=S)N(CCN(C)C)C(C)c2ccco2)cc1Cl` (stereo unspecified), for which the result in assay [1], in assay [4] and in assay [6] was inactive. Moreover, the fluorescence, percent of control (lower = inhibition) in assay [2] was found to be 49.2%. In addition, the GTP binding, percent of control in assay [3] was 60.4%. Moreover, the GTP binding signal, raw median fluorescence (lower = inhibition) (MCF (arbitrary fluorescence units)) in assay [5] came out at 210.
As for `C=CCSc1nc(N)c(C#N)c(-c2ccc(C)cc2)c1C#N`, the compound was called inactive in assay [1], in assay [4] and in assay [6]. Besides, in assay [2], the fluorescence, percent of control (lower = inhibition) was 35%. Further, the GTP binding, percent of control in assay [3] was 83.1%. The same compound yielded a GTP binding signal, raw median fluorescence (lower = inhibition) (MCF (arbitrary fluorescence units)) in assay [5] of 262.
`O=C(O)c1ccc(CNCc2ccc(F)cc2)s1`: the call in assay [1], in assay [4] and in assay [6] was inactive. The fluorescence, percent of control (lower = inhibition) in assay [2] turned out to be 61.1%. Moreover, the GTP binding, percent of control in assay [3] is 84.5%. In addition, the GTP binding signal, raw median fluorescence (lower = inhibition) (MCF (arbitrary fluorescence units)) in assay [5] came to 34.7.
As for `Cc1ccc(Nc2nc(N)c(C#N)c(CC#N)c2C#N)cc1`, the call in assay [1], in assay [4] and in assay [6] was inactive. Moreover, the fluorescence, percent of control (lower = inhibition) in assay [2] is 36.6%. The same compound displayed a GTP binding, percent of control in assay [3] of 85.9%. Also, the GTP binding signal, raw median fluorescence (lower = inhibition) (MCF (arbitrary fluorescence units)) in assay [5] turned out to be 224.
In the case of `Nc1c(S(=O)(=O)c2cccc(Cl)c2)c2nc3ccccc3nc2n1/N=C/c1ccc(O)c(O)c1`, the result in assay [1], in assay [4] and in assay [6] was inactive. For the same compound, the fluorescence, percent of control (lower = inhibition) in assay [2] was determined as 54.4%. In assay [3], this compound registered a GTP binding, percent of control of 91.7%. The compound also yielded a GTP binding signal, raw median fluorescence (lower = inhibition) (MCF (arbitrary fluorescence units)) in assay [5] of 99.4.
In the case of `COc1cc(/C=N/Nc2nncn2/N=C/c2ccc(O)c(OC)c2)ccc1O`, the call in assay [1], in assay [4] and in assay [6] was inactive. The fluorescence, percent of control (lower = inhibition) in assay [2] was found to be 30.7%. Besides, the GTP binding, percent of control in assay [3] came to 68.3%. Moreover, the GTP binding signal, raw median fluorescence (lower = inhibition) (MCF (arbitrary fluorescence units)) in assay [5] is 147.
With `O=C(NNc1nc(-c2ccccc2)c2cc(Br)ccc2n1)c1ccc(S(=O)(=O)N2CCOCC2)cc1`, the call in assay [1], in assay [4] and in assay [6] was inactive. For the same compound, the fluorescence, percent of control (lower = inhibition) in assay [2] is 40.3%. Besides, the GTP binding, percent of control in assay [3] was 53.5%. The GTP binding signal, raw median fluorescence (lower = inhibition) (MCF (arbitrary fluorescence units)) in assay [5] turned out to be 124.
For `COc1cccc(CNCc2sc(C(=O)O)cc2C)c1`, the call in assay [1], in assay [4] and in assay [6] was inactive. The fluorescence, percent of control (lower = inhibition) in assay [2] is 62.1%. For the same compound, in assay [3], the GTP binding, percent of control was 87.2%. The same compound displayed a GTP binding signal, raw median fluorescence (lower = inhibition) (MCF (arbitrary fluorescence units)) in assay [5] of 33.8.
On to `Cc1ccc(CSc2nc3[nH]ncc3c(=O)[nH]2)cc1`, for which the outcome in assay [1], in assay [4] and in assay [6] was inactive. For the same compound, in assay [2], the fluorescence, percent of control (lower = inhibition) amounted to 37.4%. In addition, the GTP binding, percent of control in assay [3] was 80.6%. This compound also showed a GTP binding signal, raw median fluorescence (lower = inhibition) (MCF (arbitrary fluorescence units)) in assay [5] of 173.
Turning to `Cc1cc(C)n(C(=O)CNC(=O)c2ccc3c(c2)OCCO3)n1`, the call in assay [1], in assay [4] and in assay [6] was inactive. In assay [2], the fluorescence, percent of control (lower = inhibition) was found to be 53.2%. Besides, the GTP binding, percent of control in assay [3] stood at 61.7%. In addition, the GTP binding signal, raw median fluorescence (lower = inhibition) (MCF (arbitrary fluorescence units)) in assay [5] came out at 200.
Take `COc1ccc(CNC(=O)C2CC(=O)N(c3ccc(OCC(=O)N4C(C)CCCC4C)cc3)C2)cc1` (stereo unspecified): the result in assay [1], in assay [4] and in assay [6] was inactive. Also, the fluorescence, percent of control (lower = inhibition) in assay [2] worked out at 106%. Besides, the GTP binding, percent of control in assay [3] was determined as 177%. In assay [5], this compound gave a GTP binding signal, raw median fluorescence (lower = inhibition) (MCF (arbitrary fluorescence units)) of 183.
As to `Cc1sc2nc3c4ccccc4c(NCc4ccco4)nn3c(=O)c2c1C`, the result in assay [1], in assay [4] and in assay [6] was inactive. Also, in assay [2], the fluorescence, percent of control (lower = inhibition) amounted to 94%. This compound also yielded a GTP binding, percent of control in assay [3] of 104%. Also, in assay [5], the GTP binding signal, raw median fluorescence (lower = inhibition) (MCF (arbitrary fluorescence units)) came out at 123.
